# DRD3 antagonist: D3 dopamine receptor (human) antagonism. P35462. D3R cells, DiscoveRx beta-arrestin luminescence, antagonist mode; stronger effect = lower value. max response, negative = inhibition, %. 2.5% of 360,000 active; in the data active = max response below about -50%; inconclusive = no clear call, values can overlap the other calls; also: % is scaled to controls: 0 for no effect and ±100 for the full control effect
# Target sequence (P35462 whole entry, looked up): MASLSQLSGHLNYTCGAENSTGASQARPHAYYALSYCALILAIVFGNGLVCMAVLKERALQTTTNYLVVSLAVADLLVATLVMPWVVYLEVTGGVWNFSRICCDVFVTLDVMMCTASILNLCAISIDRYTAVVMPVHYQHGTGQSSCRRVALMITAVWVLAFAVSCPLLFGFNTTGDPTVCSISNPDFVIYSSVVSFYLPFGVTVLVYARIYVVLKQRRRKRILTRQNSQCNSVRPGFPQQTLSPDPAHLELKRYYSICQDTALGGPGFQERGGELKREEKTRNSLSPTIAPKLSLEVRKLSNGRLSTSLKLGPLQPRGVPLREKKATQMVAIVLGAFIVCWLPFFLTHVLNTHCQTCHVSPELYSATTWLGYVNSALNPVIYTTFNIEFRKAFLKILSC
#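 Cells expressing the human receptor were seeded at 1500 cells/well, incubated overnight at 37 degrees C in 5% CO2, then exposed to library compounds with dopamine controls for 90 minutes at 37 degrees C before luminescent detection.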
# DRD3 agonist: agonists of human D3 dopamine receptor; D3R DiscoveRx beta-arrestin cells, luminescence, 90 min; 0.58% of 410,000 active; max activation, %; P35462; in the data active = max activation above about 30%; also: 0% is about no effect
#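 Cells at 1500/well, incubated overnight, then treated with pinned compounds (dopamine as control) for 90 min at 37 degrees C. DiscoveRx reagent added for 30 - 60 minutes at room temperature; luminescence read.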
# ClpP mod: qHTS Assay for Activators of ClpP; Potency, µM (series often up to 57.5 µM), without a hit: top-dose activity change, negative = active; 1.9% of 340,000 active; ATP-dependent Clp protease proteolytic subunit (Bacillus subtilis (strain 168)), P80244; AID 651965, 2013; purified B. subtilis ClpP, FRET peptide cleavage, 20 min; active = well fitted falling curve with a large enough effect; inconclusive = small, poorly fitted or top-dose-only effect; inactive = no such curve, though single readings can be large or run the other way; also: potency is read from the fitted curve at half-maximal effect; the source files actives as falling curves though it sought activators and does not explain the sign; nearly all actives have a fitted effect of over 65% in size
# Target sequence (P80244 whole entry, looked up): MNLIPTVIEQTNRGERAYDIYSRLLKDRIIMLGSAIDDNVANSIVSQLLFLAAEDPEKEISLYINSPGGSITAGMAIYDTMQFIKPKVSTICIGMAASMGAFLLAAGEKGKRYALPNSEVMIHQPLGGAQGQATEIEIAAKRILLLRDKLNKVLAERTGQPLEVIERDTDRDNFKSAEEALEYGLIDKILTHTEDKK
#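 ClpP 10 microg/mL final, pH 8 Tris/KCl buffer with BSA, glycerol, Tween-20; compound pinned in; FRET-FV substrate; RT 20 min; Ex320/Em430; ΔFRET vs ADEP 5.8 microM, DMSO, no enzyme.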
# TDP1 cell noCPT: qHTS for Inhibitors of human tyrosyl-DNA phosphodiesterase 1 (TDP1): qHTS in cells in absence of CPT | 15% of 420,000 active | AID 686978, 2013 | DT40 Tdp1-/- hTDP1 cells, no CPT, ATP luminescence, 48 h | Potency, µM (titrated, usually from 46.2 µM), inactives show at the highest dose activity change, negative = growth inhibition, usual class: inhibitors; also: potency is read from the fitted curve at half-maximal effect; % is scaled to controls: 0 for no effect and ±100 for the full control effect; nearly all actives have a fitted effect of over 55% in size
#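 Chicken DT40 Tdp1-/- cells complemented with human TDP1, screened without camptothecin (DMSO vehicle only), 400 cells/well. Compounds pin-transferred, cells incubated at 37 °C for at least 48 hr. Growth read as ATP-dependent luminescence (CellTiter-Glo, 30 min at RT).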
# TDP1 cell CPT: growth inhibition of DT40 Tdp1-/-;hTDP1 cells with camptothecin (screen for TDP1 inhibitors); Potency, µM (titrated, usually from 46.2 µM), without a hit: at the top dose activity change, negative = growth inhibition, hits mostly inhibitors; chicken DT40 Tdp1-/-;hTDP1 cells + 20 nM CPT, ATP luminescence, 48 h; 12% of 420,000 active; also: potency is read from the fitted curve at half-maximal effect; % is scaled to controls: 0 for no effect and ±100 for the full control effect; nearly all actives have a fitted effect of over 55% in size
#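 Cell growth measured by CellTiter-Glo luminescence after a minimum 48 h, 37 C compound exposure with 20 nM CPT in Tdp1-knockout DT40 cells stably expressing hTDP1, seeded 400/well; qHTS titration format.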
# IL-1B inflam inh: inflammasome signaling inhibition, IL-1 beta readout. activity change, % at 57.5 µM. AID 743279. THP-1 LPS/ATP IL-1B secretion, AlphaLISA, 16 h; stronger effect = lower value. 4.7% of 360,000 active; in the data active = activity change below about -50%; inconclusive = mostly about -30% to -49%; also: % is scaled to controls: 0 for no effect and ±100 for the full control effect
#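 THP-1 cells pretreated 1 hr with compounds (up to 57.5 uM final), then stimulated with LPS (250 ng/mL final) plus ATP (1.25 mM final); secreted IL-1B measured by AlphaLISA after 16 hr, decreased signal indicating inhibition.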
# * = called active by the depositor; i = inactive; ? = inconclusive; . = no result given; ! = not active in a repeat. An excerpt weighted towards active compounds, which were near 21% of everything screened. Unless noted, calls follow the shape of the dose curve; as a rule, active = well fitted inhibition curve with a large enough effect; inconclusive = small, poorly fitted or top-dose-only effect; inactive = flat fitted curve, though single readings scatter.
SMILES,DRD3 antagonist,DRD3 agonist,ClpP mod,TDP1 cell noCPT,TDP1 cell CPT,IL-1B inflam inh
Cc1csc(NC(=O)Nc2ccc(Cl)cc2)n1,-1,-6,2%,-22%,-26%,-8
CCCCc1ccc(NC(=O)C2CCCC2)cc1,-10,9,.,?,?,-67*
Cn1c2ccccc2n2c(=O)c(Cl)c(-c3ccccc3)c(C#N)c12,-7,7,28µM*,?,?,-13
CCc1cccc2sc(N(CCCN3CCOCC3)C(=O)CS(=O)(=O)c3ccccc3)nc12,-10,-29,-7%,?,?,-14
COCCn1c(SCC(=O)N2CCCc3ccccc32)nc2ccccc2c1=O,15,-2,-4%,16µM*,?,?
COc1ccccc1C(=O)Nc1nc2ccccc2[nH]1,3,-4,.,1.8µM*,4.6µM*,-25
O=C(CCc1nc2cccnc2n1-c1ccccc1)Nc1ccc(Cl)c(Cl)c1,.,1,-3%,18µM*,?,.
CSc1cccc(NC(=O)C2CCCN(S(=O)(=O)c3ccc4c(c3)CCCN4C(C)=O)C2)c1 (stereo unspecified),.,-8,-3%,21µM*,18µM*,.
Cc1nnc(N2CCCC(C(=O)NCCc3ccc(Cl)cc3)C2)c2nn(-c3ccccc3)c(C)c12 (stereo unspecified),.,0,-27%,?,?,.
Cc1ccc(NC(=O)CCS(=O)(=O)c2ccccc2)cc1S(=O)(=O)N1CCOCC1,-2,3,.,-6%,8%,0
Cc1ccc(-c2csc3ncnc(Cl)c23)cc1,-7,-21,0%,?,-28%,-30
CN(CCc1ccccn1)C(=O)Nc1ccc(C(C)(C)C)cc1,-16,-16,28µM*,?,-27%,-12
CCOC(=O)CN1C(=O)N[C@H](c2ccc(Br)cc2)C(C(C)=O)=C1C,-6,0,1%,?,?,-5
O=C(C1CC1)N1CCN(Cc2ccccc2)CC1,-2,-1,.,-5%,0%,24
COc1ccc(CNC(=O)C2CCCN(S(=O)(=O)c3ccc4c(c3)CCCN4C(C)=O)C2)cc1 (stereo unspecified),1,4,-1%,10µM*,15µM*,4
O=C(c1ccco1)N1CCN(C(=O)c2cnn(-c3cccc(F)c3)c2C2CCNCC2)CC1,1,84*!,1%,23%,-8%,7
C[C@H](CO)N1C[C@H](C)[C@@H](CN(C)S(=O)(=O)c2ccccc2)Oc2ccc(NC(=O)Nc3ccc4c(c3)OCO4)cc2C1=O,9,0,-2%,?,?,-19
O=C(Nc1cc(Cl)cc(Cl)c1)c1ccc(F)c(S(=O)(=O)NC2CCCC2)c1,.,-5,-10%,18µM*,16µM*,.
CCC(=O)c1ccc(N2CCN(C(=O)c3ccccc3Br)CC2)c(F)c1,-10,-3,-3%,10µM*,?,-55*
O=C(Nc1ccc(F)cc1)C(CCc1ccccc1)N1CCN(C(=O)c2ccco2)CC1 (stereo unspecified),3,8,1%,?,?,3
C[C@H](CO)N1C[C@H](C)[C@@H](CN(C)Cc2ccc(-c3ccccc3)cc2)Oc2c(NS(=O)(=O)c3cccs3)cccc2C1=O,0,6,1%,?,18µM*,?
CC(=O)C1=CCC(c2ccco2)N(S(=O)(=O)c2ccc(C)cc2)C1 (stereo unspecified),7,6,1%,?,?,13
CCOC(=O)[C@]12CCC=C1N(Cc1cccc3ccccc13)C(=O)[C@H](CC(=O)N1CCN(C(=O)c3ccco3)CC1)C2,-22,-2,-4%,?,18µM*,?
CC(C)=C(NC(=O)c1ccccc1)C(=O)NCc1ccccc1,-17,-9,.,-18%,-18%,20
COc1ccc(/C=N/n2c(N)nc3ccccc32)cc1OC,-1,5,-2%,-23%,-15%,-60*
SMILES,DRD3 antagonist,DRD3 agonist,ClpP mod,TDP1 cell noCPT,TDP1 cell CPT,IL-1B inflam inh
COC(=O)C=CSC(=S)C1CCCC1=N (stereo unspecified),0,-4,0%,-22%,2%,-3
O=C(NCCO)c1ccc2c3n(nc2c1)-c1ccc(Cl)cc1CO3,26,12,-17%,?,?,-21
Nc1c(C(=O)Nc2cccc(C(=O)O)c2)sc2nc3c(cc12)CCCC3,31,5,-15%,2%,1%,5
CC(=O)N1CCN(CC(=O)Nc2c(Cl)ccc(C)c2Cl)CC1,0,5,.,-6%,1%,8
O=C(CN1C(=O)CCn2nc(-c3ccccc3)cc21)NCc1ccc(F)cc1,.,-13,-1%,-5%,10%,.
CC(C)(C#CCN1CCCC1)OCCC#N,-8,-2,1%,-15%,-12%,5
O=C(C[C@H]1C[C@H](C(=O)N2CCCCC2)[C@@]2(CCc3ccccc3)c3[nH]c4cc(-c5ccco5)ccc4c3CCN2C1=O)NCc1cccc(C(F)(F)F)c1,3,11,4%,21µM*,?,-1
CCOC(=O)N1CCC(NCCNC(=O)c2cccs2)CC1,-77*,-8,2%,-6%,-7%,-15
Cc1ccc(S(=O)(=O)N2CCN(C(=O)COC(=O)Cc3ccc(F)cc3)CC2)c(C)c1,16,-3,-1%,-15%,-2%,12
O=C(Cc1ccc(S(=O)(=O)N2CCOCC2)s1)N1CCN(S(=O)(=O)c2ccccc2F)CC1,14,3,-4%,-16%,-29%,-16
O=c1[nH]cnc2scc(-c3ccc(F)cc3)c12,12,2,-3%,?,-29%,-23
O=C(Nc1ccc(S(=O)(=O)N2CCCC2)cc1)c1cc(F)c(F)cc1Cl,-15,-4,-1%,?,?,i
COC(=O)C[C@H]1C[C@H]2c3cc(NC(=O)Nc4ccc(C(F)(F)F)cc4)ccc3O[C@H]2[C@@H](CO)O1,?,-11,1%,26µM*,?,-4
CCOc1ccccc1NC(=O)C(NCC1CCCCC1)c1ccccc1 (stereo unspecified),-5,3,-1%,-82%,?,51
CCn1c2ccccc2nc2cc3c(cc21)c(Cl)c(=O)c1ccccc13,-17,3,3%,5.8µM*,8.2µM*,26
Cc1cc(NC(=O)CSc2nc3c(C)cccc3cc2C)no1,4,0,.,3%,5%,20
Cc1ccc(N2C(=O)CS(=O)(=O)C23C(=O)N(C)c2ccccc23)cc1F (stereo unspecified),.,4,1%,4%,-9%,.
